Experimental findings from ChEMBL document CHEMBL1961873, “Compounds: GSK PKIS; Assays: Nanosyn kinase panel” (2012) are described below.

Each structure is given as a SMILES string. Several values for one entry are separate records, joined by “and”; a condition that tells them apart may be missing. Equal entries are not always repeated.

RAC-beta serine/threonine-protein kinase (Homo sapiens), sequence (P31751 whole entry): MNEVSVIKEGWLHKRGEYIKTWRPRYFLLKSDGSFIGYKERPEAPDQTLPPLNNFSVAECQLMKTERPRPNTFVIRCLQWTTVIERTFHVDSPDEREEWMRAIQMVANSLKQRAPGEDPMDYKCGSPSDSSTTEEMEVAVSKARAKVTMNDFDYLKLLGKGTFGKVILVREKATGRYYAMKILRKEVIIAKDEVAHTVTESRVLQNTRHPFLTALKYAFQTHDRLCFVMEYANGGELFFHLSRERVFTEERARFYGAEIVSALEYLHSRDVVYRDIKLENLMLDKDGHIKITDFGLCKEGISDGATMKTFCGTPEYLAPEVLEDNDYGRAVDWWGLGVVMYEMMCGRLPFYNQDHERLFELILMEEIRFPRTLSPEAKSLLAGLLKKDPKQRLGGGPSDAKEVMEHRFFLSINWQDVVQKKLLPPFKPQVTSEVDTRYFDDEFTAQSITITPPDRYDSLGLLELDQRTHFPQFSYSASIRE

The test addresses RAC-beta serine/threonine-protein kinase (Homo sapiens) (UniProt P31751). Conditions: at 1 µM.
The term inhibition denotes the drop in the measured response relative to a control, in per cent. For `Nc1nonc1-c1nc2cnccc2n1C1CC1`, the inhibition is 5.04% and 2.15%.

For `NS(=O)(=O)c1cccc(N/C=C2\C(=O)Nc3ccccc32)c1`, the inhibition came to 1.98%. As to `CC1=C(C(=O)Nc2ccc3[nH]ncc3c2)C(c2ccc(F)cc2)N=C(c2ccc(C(F)(F)F)nc2)N1` (stereo unspecified), the inhibition was determined as 1.43%. Regarding `CNC(=O)c1cncc(/C=C/c2ccccc2C)c1`, the inhibition was found to be 2.34%.

With `CN1CCC(C(=O)Nc2n[nH]c3nc(-c4ccc(O)cc4)c(Br)cc23)CC1`, the inhibition was -1.57% and 1.31%. Take `Cc1cc(O)cc(C)c1/C=C/c1cncc(C(N)=O)c1`: the inhibition is 1.63%. For the compound `CS(=O)(=O)Nc1ccc(-c2cc(-c3ccccc3)cc(C(N)=O)c2N)cc1`, the inhibition was determined as 1.28%. On to `CS(=O)(=O)CCNCc1ccc(-c2ccc3ncnc(Nc4ccc(OCc5ccccc5)cc4)c3c2)o1`, for which the inhibition was 1.64%. Consider `CCOc1ccc2c(-c3ccnc(Nc4cc(OC)cc(C(F)(F)F)c4)n3)cnn2n1`, for which the inhibition is 0.53%.

On to `Cc1cc(O)cc(C)c1/C=C/c1cncc(C(=O)OC(C)(C)C)c1`, for which the inhibition stood at 0.98%. Next, `O=C1Nc2ccccc2/C1=C1\CCc2cc(O)ccc21`: 4.03%; `CCS(=O)(=O)c1ccc(OC)c(Nc2ncc(-c3cccc(F)c3)o2)c1`: 3.48%. Turning to `COc1cccc(Nc2nccc(-c3cnn4ncccc34)n2)c1`, the inhibition is 0.61%.

For the compound `Nc1ncnc2occ(-c3ccc(NC(=O)Nc4cc(C(F)(F)F)ccc4F)cc3)c12`, the inhibition was 0.45% and -2.44%. For `O=C(Nc1n[nH]c2nnc(-c3cccnc3)cc12)C1CC1`, the inhibition is 0.1%.

Turning to `O=C(O[C@H]1CN[C@H](C#Cc2cc3ncnc(Nc4ccc5c(cnn5Cc5ccccc5)c4)c3s2)C1)N1CCOCC1`, the inhibition is -0.1%. For `COc1cc(N2CCN(C(C)C)CC2)ccc1Nc1nc(Nc2cccc3ncccc23)c2cc[nH]c2n1`, the inhibition is -0.32%. Turning to `CS(=O)(=O)CCNCc1ccoc1-c1ccc2ncnc(Nc3ccc(OCc4ccccc4)cc3)c2c1`, the inhibition turned out to be 0.41%. Next, `CCN1CCC(C(=O)Nc2n[nH]c3nnc(-c4cccc(F)c4F)cc23)CC1`: -0.35%.

Turning to `COc1ccc(-c2nn3ncccc3c2-c2ccnc(Nc3ccc(F)c(F)c3)n2)cc1`, the inhibition came to 1.42%.

On to `CCS(=O)(=O)c1ccc(OC)c(Nc2ncc(-c3cccc(C(C)=O)c3)o2)c1`, for which the inhibition amounted to 2.41%. Turning to `c1cnn2ncc(-c3ccnc(NCCCN4CCOCC4)n3)c2c1`, the inhibition was 1.85%. To `CN(C)CCNC(=O)Nc1ccc(N(C)c2ccnc(Nc3ccc(CS(C)(=O)=O)cc3)n2)cc1` belongs 0.96%.

For `CCn1c(-c2nonc2N)nc2cncc(C(=O)NCCNC)c21`, the inhibition worked out at 10.5%. Take `COc1cc(N2CCN(C(C)C)CC2)ccc1Nc1nc(Nc2cccc(F)c2C(=O)O)c2cc[nH]c2n1`: the inhibition was 1.08%. As to `COC(=O)Nc1nc2cc(Oc3ccc(NC(=O)Nc4ccccc4)cc3)ccc2[nH]1`, the inhibition came to 1.16%.

For `NC(=O)c1ccc2c(-c3ccnc(NCCCO)n3)c(-c3ccc(F)cc3)nn2c1`, the inhibition amounted to 1.08%.

Take `CS(=O)(=O)Nc1ccc(-c2ccc3c(NC(=O)C4CC4)n[nH]c3c2)cc1`: the inhibition stood at 4.27%.

For the compound `COC(=O)Nc1nc2ccc(Oc3ccc(NC(=O)Nc4cc(C(F)(F)F)ccc4F)cc3)cc2s1`, the inhibition was -0.64%. Next, `COc1ccccc1-c1cc(/C=C2\C(=O)Nc3ncc(Br)cc32)cc(Br)c1O`: 2.36%; `Cc1nnc(-c2cccc(-c3ccc(C(=O)NCC4CC4)cc3)c2)o1`: 1.84%.
